Many of the other results were omitted from the sample, so hits are more common in it than they were.
U2OS ROS induce – inducers of reactive oxygen species in cancer cells. 2% of 46,000 active. U2OS ROS induction, H2DCF-DA fluorescence. ROS induction (% of piperlongumine), % at 10 µM. AID 624156; in the data active = ROS induction above about 79%, passing the limit was not always enough;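 note: 0% = DMSO vehicle median and 100% = reference compound median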
An asterisk follows results filed as active.

COC(=O)C(CC#Cc1ccc2c(c1)[C@]1(C(=O)N2)[C@H](c2ccccc2OCCO)N2[C@H](c3ccccc3)[C@H](c3ccccc3)OC(=O)[C@H]2[C@@H]1C(=O)Nc1nc2ccccc2s1)C(=O)OC was read as U2OS ROS induce 46.
`C[C@H](CO)N1C[C@H](C)[C@@H](CN(C)Cc2ccc(C(F)(F)F)cc2)Oc2ccc(NS(=O)(=O)c3ccc(Cl)cc3)cc2C1=O` gave U2OS ROS induce 54.
FC(F)(F)c1ccccc1Nc1nc(-c2cccnc2)cs1 was read as U2OS ROS induce 0.
For CC1CCCC(NC(=O)CSCc2cnn(-c3ccccc3)c2-n2cccc2)C1C (stereo unspecified) the results were U2OS ROS induce 14.
`C[C@H]1CN([C@@H](C)CO)C(=O)c2cccc(NC(=O)c3ccc(-c4nccs4)cc3)c2O[C@H]1CN(C)S(=O)(=O)c1cccs1` gave U2OS ROS induce 83*.
Screening O=c1cc(-c2ccccc2)oc2cccc(O)c12 returned U2OS ROS induce -1.
`C[C@@H]1CN([C@H](C)CO)C(=O)c2cccc(NC(=O)Nc3ccc4c(c3)OCO4)c2O[C@@H]1CN(C)Cc1ccc2c(c1)OCO2` gave U2OS ROS induce 0.
`C[C@H](CO)N1C[C@H](C)[C@@H](CN(C)Cc2ccc(Cl)c(Cl)c2)Oc2ccc(NC(=O)Cc3cn(C)c4ccccc34)cc2C1=O` gave U2OS ROS induce 152*.
CN(C(=O)CSc1nc(-c2cccs2)cc(C(F)(F)F)n1)c1ccccc1 was read as U2OS ROS induce 14.
C[C@H]1CN([C@@H](C)CO)C(=O)Cc2cc(NC(=O)CCN3CCOCC3)ccc2O[C@@H]1CN(C)Cc1ccncc1 was read as U2OS ROS induce 11.
COc1ccc(-c2nnc(SCC(=O)c3cccc([N+](=O)[O-])c3)n2C)cc1 was read as U2OS ROS induce 15.
`COc1ccc(S(=O)(=O)Nc2ccc3c(c2)C(=O)N([C@H](C)CO)C[C@H](C)[C@H](CN(C)S(=O)(=O)c2c(C)noc2C)OCCCC[C@@H](C)O3)cc1` gave U2OS ROS induce 12.
Screening C=C(CO)C(=O)O[C@H]1C[C@@]23O[C@@H]2CC/C(=C/[C@H]2OC(=O)C(=C)[C@H]12)CO[C@@H]3O returned U2OS ROS induce 55.
For CC1=C(C)CC(C(=O)Nc2ccc(-n3cnnn3)c(C)c2)C(C(=O)O)C1 (stereo unspecified) the results were U2OS ROS induce 16.
Cc1ccc(S(=O)(=O)Nc2ccc3c(c2)C(=O)N([C@H](C)CO)C[C@H](C)[C@H](CN(C)CC2CCCCC2)OCCCC[C@@H](C)O3)cc1 was read as U2OS ROS induce 46.
For COc1cccc(CNC(=O)c2cnn3c(C)c(Cc4c(C)cc(C)cc4C)c(C)nc23)c1 the results were U2OS ROS induce 142*.
Screening Nc1ccc2nc(NC(=O)C34CC5CC(CC(C5)C3)C4)sc2c1 returned U2OS ROS induce 64.
For C[C@H]1CN([C@@H](C)CO)C(=O)c2cccc(NC(=O)c3ccc(-c4nccs4)cc3)c2O[C@H]1CN(C)Cc1ccc(Oc2ccccc2)cc1 the results were U2OS ROS induce 38.
O=C(CCn1c(=O)[nH]c2ccccc2c1=O)N1CCCCC1 was read as U2OS ROS induce 6.
Screening C[C@@H]1CN([C@@H](C)CO)C(=O)c2cc(NC(=O)C3CC3)ccc2O[C@@H]1CN(C)C(=O)Nc1ccc(C(F)(F)F)cc1 returned U2OS ROS induce 80*.
For C[C@H]1CN([C@@H](C)CO)C(=O)Cc2cc(NS(=O)(=O)c3ccc(F)cc3)ccc2O[C@@H]1CN(C)Cc1ccc(C(F)(F)F)cc1 the results were U2OS ROS induce 146*.
For C[C@H](CO)N1C[C@H](C)[C@H](CN(C)C(=O)Nc2ccc(C(F)(F)F)cc2)Oc2ccc(NC(=O)Nc3ccc4c(c3)OCO4)cc2C1=O the results were U2OS ROS induce 103*.
`O=C(NCC1CC1)c1ccccc1NS(=O)(=O)c1ccc(F)cc1F` gave U2OS ROS induce -5.
Screening CCOc1ccc(NC(=O)C2(c3ccccc3)CCOCC2)cc1 returned U2OS ROS induce -8.
For CN(C)/C=C/C(=O)c1sc(SCc2ccc(Cl)cc2)c2c1CC(C)(C)CC2=O the results were U2OS ROS induce 12.
`CCOc1ccccc1CN1C(=O)c2ccccc2C1C(=O)NCCCN1C(C)CCCC1C` (stereo unspecified) gave U2OS ROS induce -4.
Screening CCOC(=O)CSc1ncc(-c2ccccc2)nn1 returned U2OS ROS induce -4.
O=C(NCCCN1CCOCC1)NCc1cccc2ccccc12 was read as U2OS ROS induce -8.
